About 83,000 compounds went through this panel and 20% of them were active in at least one assay; those are over-represented in the sample as a whole.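 Negative percent growth values reflect cell death: -40 means 40% of the cells present at the start died, and -100 means all died.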 A number with no mark means an inactive call. Calls of active or inactive are those of the source. How the source made its calls: active means growth percent below 10; inactive means the rest.

Test systems include NCI-H23 lung; NCI-H226 lung; NCI-H322M lung; HOP-62 NSCLC; NCI-H460 lung; HOP-92 NSCLC; NCI-H522 lung; A549/ATCC NSCLC; 786-0 renal; COLO 205 colon; DU-145 prostate; K-562 leukemia; MALME-3M melanoma; MDA-MB-231 breast; RXF 393 renal; SF-268 CNS; SF-295 CNS; SF-539 CNS; UACC-257 melanoma; M14 melanoma.
What all share (assay): NCI-60 one-dose screen, 48 h (100 = growth as untreated, 0 = no growth, -100 = all killed)
Holding throughout (conditions): 10 µM unless noted

For the molecule `CC(C)NS(=O)(=O)c1cccc(-c2ccc3c4c(n(CCCN(C)C)c(=O)c3c2)-c2ccccc2C4=O)c1`, the growth was 98.6% in the assay with NCI-H23 lung; 92.9% in the assay on NCI-H226 lung; 104% in the assay with NCI-H322M lung; 101% in the assay on HOP-62 NSCLC; 28.5% in the assay with NCI-H460 lung; 114% with HOP-92 NSCLC. Also, the growth was 86.7% with NCI-H522 lung; 83.5% with A549/ATCC NSCLC; 33.8% in the assay on 786-0 renal; 98.9% with COLO 205 colon; 108% in the assay on DU-145 prostate; -57.8% (active) with K-562 leukemia. Further, the growth with MALME-3M melanoma was 91.6%; in the assay with MDA-MB-231 breast, 83.8%; in the assay with RXF 393 renal, 96.1%; in the assay on SF-268 CNS, 103%; in the assay with SF-295 CNS, 104%; in the assay on SF-539 CNS, 90.7%. The growth is 107% with UACC-257 melanoma and 104% in the assay with M14 melanoma.

Consider `C#C[C@@]1(O)[C@@H](CO)O[C@@H](n2cc(Br)c3c(N)ncnc32)[C@@H]1O`, for which the growth was 2.83% (active) with NCI-H23 lung; 21.2% in the assay with NCI-H226 lung; 1.46% (active) with NCI-H322M lung; -5.18% (active) with HOP-62 NSCLC; -36% (active) in the assay with NCI-H460 lung; -27.2% (active) in the assay with HOP-92 NSCLC. For the same molecule, the growth was -30.7% (active) in the assay on NCI-H522 lung; -51.8% (active) in the assay on A549/ATCC NSCLC; -48.5% (active) with 786-0 renal; -36.8% (active) in the assay with COLO 205 colon; 5% (active) in the assay on DU-145 prostate; 5.03% (active) in the assay with K-562 leukemia. The growth with MALME-3M melanoma is 5.66% (active); in the assay with MDA-MB-231 breast it was 2.76% (active); in the assay with RXF 393 renal it was -30.9% (active); in the assay on SF-268 CNS, 13.9%; in the assay on SF-295 CNS, 2.42% (active); in the assay on SF-539 CNS it was -60.8% (active). Also, the results for the growth in the assay on UACC-257 melanoma and in the assay with M14 melanoma were 57.5% and 0.212% (active), respectively.

For `Cc1cc(C)c2nc(Nc3nc(C)c(C)c(=O)[nH]3)nc(C)c2c1`, the growth in the assay with NCI-H23 lung is 18.4%; with NCI-H226 lung it was -4.16% (active); in the assay on NCI-H322M lung it was 23.8%; with HOP-62 NSCLC it was 12.2%; with NCI-H460 lung it was 8.55% (active); in the assay on HOP-92 NSCLC, 7.24% (active). Moreover, the growth in the assay with NCI-H522 lung is 7.15% (active); in the assay with A549/ATCC NSCLC, -32.4% (active); with 786-0 renal, 6.33% (active); with COLO 205 colon, 1.63% (active); with DU-145 prostate it was 19.1%; in the assay with K-562 leukemia, 12.2%. Moreover, the growth was -6.48% (active) in the assay with MALME-3M melanoma; 27.8% in the assay on MDA-MB-231 breast; -32.4% (active) in the assay with RXF 393 renal; 26.9% in the assay with SF-268 CNS; 11% in the assay on SF-295 CNS; 13.5% in the assay on SF-539 CNS. The growth in the assay on UACC-257 melanoma was 14.1%; in the assay on M14 melanoma, 13.7%.

Turning to `COC1=CC2C=C(C3N(c4ccccc4)NC(=O)[C@@H]4CCCN34)C(=O)NC2C=C1` (stereo not given in full), the growth in the assay on NCI-H23 lung was 89.7%; in the assay with NCI-H226 lung, 105%; in the assay with NCI-H322M lung it was 93.5%; in the assay with HOP-62 NSCLC, 93.1%; in the assay with NCI-H460 lung, 110%; in the assay on HOP-92 NSCLC it was 124%. In addition, the growth was 87.6% in the assay with NCI-H522 lung; 107% with A549/ATCC NSCLC; 99.5% with 786-0 renal; 111% in the assay on COLO 205 colon; 112% in the assay on DU-145 prostate; 93.3% in the assay on K-562 leukemia. Moreover, the growth with MALME-3M melanoma is 113%; in the assay with MDA-MB-231 breast, 111%; in the assay on RXF 393 renal it was 116%; in the assay on SF-268 CNS, 99.8%; with SF-295 CNS it was 103%; in the assay with SF-539 CNS it was 109%. Further, the values for the growth in the assay with UACC-257 melanoma and in the assay with M14 melanoma were 108% and 101%, respectively.

With `COc1cc(C2CC(c3ccc(Nc4nc(NCCO)nc(NCCO)n4)cc3)=NN2c2cc(Cl)cc(Cl)c2)cc(OC)c1OC` (stereo not given), the growth is 4.73% (active) in the assay on NCI-H23 lung; 106% in the assay with NCI-H226 lung; 11.9% in the assay with NCI-H322M lung; 14.4% in the assay on HOP-62 NSCLC; -24.5% (active) in the assay on NCI-H460 lung; 89.9% in the assay with HOP-92 NSCLC. Moreover, the growth in the assay on NCI-H522 lung was 25.1%; with A549/ATCC NSCLC, 0.449% (active); in the assay with 786-0 renal, -17.5% (active); in the assay on COLO 205 colon, 35%; in the assay on DU-145 prostate it was 12.8%; with K-562 leukemia, 2.02% (active). Further, the growth in the assay on MALME-3M melanoma is -66.3% (active); with MDA-MB-231 breast, -19.2% (active); in the assay on RXF 393 renal, -42.5% (active); in the assay with SF-268 CNS it was -33.3% (active); in the assay on SF-295 CNS it was 6.18% (active); in the assay on SF-539 CNS, -61.3% (active). In addition, the figures for the growth in the assay on UACC-257 melanoma and in the assay on M14 melanoma were 13.2% and -14.3% (active), respectively.

As for `COc1ccc(Cc2nc(C#N)c(N3CCN(c4ccc(F)cc4)CC3)o2)cc1`, the growth was 86.3% in the assay with NCI-H23 lung; 74.1% with NCI-H226 lung; 99.5% in the assay with NCI-H322M lung; 95.8% in the assay on HOP-62 NSCLC; 104% in the assay on NCI-H460 lung; 88.2% with HOP-92 NSCLC. For the same molecule, the growth in the assay on NCI-H522 lung is 73.6%; in the assay on A549/ATCC NSCLC it was 92.1%; in the assay on 786-0 renal, 91.1%; with COLO 205 colon, 103%; in the assay with DU-145 prostate it was 100%; in the assay on K-562 leukemia it was 75.3%. The growth in the assay on MALME-3M melanoma is 104%; in the assay on MDA-MB-231 breast, 98.4%; with RXF 393 renal, 76%; with SF-268 CNS, 90.5%; with SF-295 CNS it was 95.5%; in the assay on SF-539 CNS, 98.2%. In addition, the growth in the assay on UACC-257 melanoma is 112%; with M14 melanoma, 90%.

For `CCCCn1c(=O)c(/C=C/C(=O)/C=C/c2ccc(OC)cc2)cc2cc(Cl)ccc21`, the growth was 48.6% with NCI-H23 lung; 70% in the assay on NCI-H226 lung; 72.7% in the assay on NCI-H322M lung; 102% with HOP-62 NSCLC; 20.7% with NCI-H460 lung; 102% in the assay with HOP-92 NSCLC. In addition, the growth with NCI-H522 lung is 56.3%; with A549/ATCC NSCLC, 51.1%; with 786-0 renal it was 28.4%; in the assay with COLO 205 colon it was 88.3%; in the assay on DU-145 prostate, 53.5%; in the assay with K-562 leukemia, 25.2%. Further, the growth with MALME-3M melanoma was 119%; with MDA-MB-231 breast, 83.8%; with RXF 393 renal, 84.5%; with SF-268 CNS it was 42.6%; in the assay with SF-295 CNS, 19.9%; with SF-539 CNS, 91.8%. The growth with UACC-257 melanoma was 92.1%; in the assay with M14 melanoma it was 95%.

On to `COc1ccc(-n2nc(C(=O)NCC(=O)O)nc2-c2ccccc2)cc1`, for which the growth was 107% with NCI-H23 lung; 105% in the assay on NCI-H226 lung; 98.1% with NCI-H322M lung; 108% in the assay on HOP-62 NSCLC; 116% with NCI-H460 lung; 97.1% with HOP-92 NSCLC. In addition, the growth is 82.5% with NCI-H522 lung; 97.8% with A549/ATCC NSCLC; 102% in the assay with 786-0 renal; 124% in the assay with COLO 205 colon; 111% in the assay with DU-145 prostate; 93.4% with K-562 leukemia. In addition, the growth in the assay on MALME-3M melanoma is 92.4%; in the assay on MDA-MB-231 breast, 108%; in the assay on RXF 393 renal, 120%; in the assay with SF-268 CNS, 99.3%; in the assay on SF-295 CNS, 107%; in the assay on SF-539 CNS, 97.2%. For the same molecule, the figures for the growth with UACC-257 melanoma and in the assay on M14 melanoma were 97.1% and 102%, respectively.

For the origin of these results see PubChem BioAssay (NCI).
